Most compounds without a hit are left out; they make up all but 2.8% or so of the library.
Peg3 prom inh = reduces Peg3 promoter-driven luciferase expression in HeLa; HeLa PEG-Prom luciferase reporter, luminescence, overnight; inhibition, % at 20 µM; 360,000 tested, 1.7% active; AID 588405;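 active = inhibition of at least 50% at 20 µM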
KKLEB cytotox = reduces viability of KKLEB cystic fibrosis airway cells; KKLEB CF airway cells viability, ATPlite luminescence, overnight; active compounds read low; cells stimulated with P. aeruginosa culture filtrate; 360,000 tested, 0.36% active; activity change (cytotoxicity), % at 5 µM;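 active = corrected activity change at or below -50% at 5 µM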
CF NFkB block = blocks PAF-induced NF-kB reporter in cystic fibrosis cells; KKLEB NF-kB-GFP reporter, GFP fluorescence overnight; inhibition, % at 5 µM; 360,000 tested, 0.86% active; AID 588850;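 active = at least 50% inhibition at 5 µM, scaled per plate between neutral and stimulator controls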;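 note: PAF is a Pseudomonas aeruginosa culture filtrate used as stimulus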
TRPM1 prom inh = MITF TRPM1 promoter inhibition in SK-MEL-5 cells. SK-MEL-5 TRPM1 promoter luciferase, 24 h. AID 488899. inhibition, % at 12.5 µM. 330,000 tested, 0.83% active;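 active = mean inhibition across replicates of 60% or more, whatever share of single replicates reaches that level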
HIF-2a block = HIF-2a inhibition; inhibition, % at 18.8 µM; 360,000 tested, 0.72% active; 786-0 RCC cells HIF-2a reporter, luciferase luminescence, overnight;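 active = inhibition of the luminescence signal of 40% or more relative to plate controls, in a single-dose primary screen at 18.75 µM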
Shn3 3UTR inh = Schnurri-3 reporter inhibition in Clone20 osteoblasts; Clone20 osteoblast Shn3 3'UTR firefly luciferase, 24 h; inhibition, % at 12.5 µM; 360,000 tested, 0.52% active; AID 588674;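 active = mean inhibition of at least 75% with every replicate also reaching 75%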
Mdm2-MdmX confirm = confirmation of inhibitors of human Mdm2/MdmX interaction, set 2. shares compounds with HIF-2a block. SaOS-2 split-luciferase Mdm2/MdmX complementation, luminescence. inhibition, % at 8 µM. 740 tested, 99% active. AID 504601;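 active = mean inhibition of the luminescence signal across two replicates at or above 26 percent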
Target sequence (O15151 whole entry, looked up): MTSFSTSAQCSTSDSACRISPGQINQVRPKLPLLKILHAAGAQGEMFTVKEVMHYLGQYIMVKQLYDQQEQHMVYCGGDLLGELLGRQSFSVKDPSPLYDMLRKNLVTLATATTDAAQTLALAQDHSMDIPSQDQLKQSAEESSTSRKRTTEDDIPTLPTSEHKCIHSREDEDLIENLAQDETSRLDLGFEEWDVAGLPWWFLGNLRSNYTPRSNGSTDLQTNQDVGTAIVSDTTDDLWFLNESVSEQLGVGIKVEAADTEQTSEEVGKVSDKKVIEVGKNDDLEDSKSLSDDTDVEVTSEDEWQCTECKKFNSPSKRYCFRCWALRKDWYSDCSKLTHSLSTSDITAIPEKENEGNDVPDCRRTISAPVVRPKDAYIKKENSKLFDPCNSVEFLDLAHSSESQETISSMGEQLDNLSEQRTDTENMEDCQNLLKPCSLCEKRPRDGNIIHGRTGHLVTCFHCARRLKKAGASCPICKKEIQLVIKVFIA
Target sequence (Q00987 whole entry, looked up): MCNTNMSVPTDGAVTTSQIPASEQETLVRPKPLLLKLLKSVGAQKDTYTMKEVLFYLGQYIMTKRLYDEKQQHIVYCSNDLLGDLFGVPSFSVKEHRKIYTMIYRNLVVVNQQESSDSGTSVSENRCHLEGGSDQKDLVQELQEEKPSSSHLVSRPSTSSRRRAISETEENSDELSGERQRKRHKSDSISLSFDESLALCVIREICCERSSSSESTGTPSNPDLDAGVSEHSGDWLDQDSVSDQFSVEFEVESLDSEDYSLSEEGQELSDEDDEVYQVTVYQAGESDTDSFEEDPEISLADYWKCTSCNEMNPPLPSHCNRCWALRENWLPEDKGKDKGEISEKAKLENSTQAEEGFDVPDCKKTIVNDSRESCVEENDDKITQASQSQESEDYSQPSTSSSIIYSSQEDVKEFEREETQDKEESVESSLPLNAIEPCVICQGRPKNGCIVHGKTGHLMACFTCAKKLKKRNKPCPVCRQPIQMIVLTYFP
HIF-2a inh conf = confirmation of HIF-2a inhibitors; shares compounds with HIF-2a block; 786-0 RCC cells, HIF-2a luciferase reporter luminescence, overnight; inhibition, % at 18.8 µM; 1,800 tested, 56% active;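 active = mean inhibition across four replicates of at least 40 percent at the single tested concentration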
HIF-1a cs = inhibits HIF-1a reporter, a counter-screen for HIF-2a inhibitors; shares compounds with HIF-2a block; MiaPaCa-2 HIF-1a luciferase reporter, desferoxamine, overnight; inhibition, % at 18.8 µM; 1,800 tested, 72% active;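 active = mean inhibition of the reporter signal across four replicates at the single tested dose of 50% or more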
A number is an active result; n = inactive; u = inconclusive; x = no result shown.

SMILES	Peg3 prom inh	KKLEB cytotox	CF NFkB block	TRPM1 prom inh	HIF-2a block	Shn3 3UTR inh	HIF-2a inh conf	HIF-1a cs	others
CCC(C)(C)NC(=O)C(c1cccc(OC)c1)N(C(=O)CNC(=O)c1cccs1)c1cccnc1 (stereo not drawn)	n	n	n	n	n	n	x	x
Cc1c(CCC(=O)NCCC(=O)O)c(=O)oc2c(C)c3oc4c(c3cc12)CCCC4	n	n	n	n	56.0	n	65.5	n
Cc1c(CCC(=O)N[C@@H](C)C(=O)O)c(=O)oc2c(C)c3oc4c(c3cc12)CCCC4	n	n	n	n	50.4	n	60.3	n
Cc1cccnc1NC(=O)CSc1nnc(Cc2ccccc2)o1	n	n	n	n	n	n	x	x
CC(C)=CCc1c(O)c(CC=C(C)C)c2c(c1O)C(=O)CC(c1ccc(O)cc1)O2 (stereo not drawn)	n	n	n	n	n	n	x	x
CS(=O)(=O)c1cnc(-c2ccccc2)nc1-c1ccccc1Cl	n	n	n	n	n	n	x	x
O=C(NCC(c1ccco1)N1CCCC1)c1ccc(Cl)c(S(=O)(=O)N2CCc3ccccc32)c1 (stereo not drawn)	n	n	n	n	n	n	x	x
CC(=O)C(=Cc1ccc(-c2ccccc2)cc1)C(=O)c1ccccc1	x	x	x	x	65	x	n	103
Cn1nnnc1Sc1ncnc2scc(-c3ccc(Cl)cc3)c12	94.7	n	n	90.3	85.5	n	99.3	102.0	Mdm2-MdmX confirm=103.2
Oc1ccccc1N=Nc1nc(-c2ccccc2)c(-c2ccccc2)[nH]1	n	n	81.4	80.4	n	88.5	x	x	Mdm2-MdmX confirm=86.7
CN(C)CCNC(=O)c1cc2c(s1)-c1ccc(Cl)cc1SC2	110.3	n	n	99.8	n	n	x	x	Mdm2-MdmX confirm=103.0
CCOc1ccc2nc(C)cc(Nc3cccc([N+](=O)[O-])c3)c2c1	91.7	n	n	83.5	62.9	n	n	101.2	Mdm2-MdmX confirm=103.2
O=c1oc(-c2ccccc2)cc(Cl)c1Cl	109	-103	74	n	42	n	n	107
Cc1ccc(-n2c(O)c(C=Nc3ccccc3-c3n[nH]c(=S)[nH]c3=O)c3ccccc3c2=O)c(C)c1	n	n	n	n	43.1	n	n	85.0
CCN1CCN(c2ccc(S(=O)(=O)N3CCCCC3)cc2NC(=O)/C=C/c2ccc([N+](=O)[O-])cc2)CC1	76.0	n	n	n	87.0	n	n	100.8
CCCCC(=NCCc1c(C)[nH]c2ccc(OC)cc12)C1=C(O)CC(c2ccccc2)CC1=O (stereo not drawn)	n	n	n	n	40.9	n	n	65.4
c1ccn2cc(-c3ccc4c(c3)OCCO4)nc2c1	n	n	n	n	n	n	x	x
Cc1cc(C)n(C(=O)/C(C#N)=N/Nc2cc(Cl)cc(Cl)c2)n1	n	-62.0	56.8	n	n	n	x	x	Mdm2-MdmX confirm=95.0
CCc1ccc(C(=O)C(C)OC(=O)c2nc3nc(C)cc(C)n3n2)cc1 (stereo not drawn)	n	n	n	n	n	n	x	x
CCN(CC)CCNC(=O)c1ccc(Cl)c(S(=O)(=O)N2CCCCCC2)c1	n	n	n	n	n	n	x	x
Oc1ccc(COCc2ccccc2)c2cccnc12	n	n	n	n	n	n	x	x
COC(=O)c1ccc(CN(c2ccc(C(=O)O)c(O)c2)S(=O)(=O)c2ccc(Cl)c([N+](=O)[O-])c2)cc1	55	n	n	n	77	n	n	57
O=C(NC1CCC1)C1CCC(=O)N(Cc2ccc(Cl)cc2)C1 (stereo not drawn)	n	n	n	x	n	n	x	x
CCN(CC)c1ccc(/C=N/NC(=O)c2cccc(S(=O)(=O)N3CCOCC3)c2)c(O)c1	n	n	n	82	n	89	x	x	Mdm2-MdmX confirm=91
C=CCOc1c(Br)cc(/C=N/n2c(CC)n[nH]c2=S)cc1Br	n	n	n	n	n	n	x	x
SMILES	Peg3 prom inh	KKLEB cytotox	CF NFkB block	TRPM1 prom inh	HIF-2a block	Shn3 3UTR inh	HIF-2a inh conf	HIF-1a cs	others
CC(C)C1C(c2ccccc2)N(C)C(c2ccccc2)CC1(O)c1ccccc1 (stereo not drawn)	n	n	n	n	53.2	n	n	n
CCCCCCOc1ccc(-c2ccc(C#N)cn2)cc1	n	n	n	n	n	n	x	x
O=C(O)c1cc(O)ccc1NC(=O)c1cccc2ccccc12	n	n	n	n	n	n	x	x
COc1ccccc1OCCC(=O)OCC(=O)c1[nH]c(C)c(C(C)=O)c1C	n	n	n	n	n	n	x	x
COc1ccc(C#Cc2cccc(-c3nc(C(=O)N4CCN(C)CC4)cc4c3[C@H](CCO)N(S(=O)C(C)(C)C)C4)c2)cc1OC (stereo partly drawn)	n	n	n	x	n	n	x	x
COc1ccc(N2CCN(CCNC(=O)c3ccc4c(c3)[nH]c(=S)n3c5ccccc5nc43)CC2)cc1	84	n	n	n	n	n	x	x	Mdm2-MdmX confirm=99
CCN(c1ccccc1)S(=O)(=O)c1ccc(C(=O)Nc2ccncc2)cc1	n	n	n	n	n	n	x	x
C=CCNc1nc(NCCOC)c2sc(-c3ccccc3)cc2n1	n	n	n	x	n	n	x	x
Cc1c(C(=O)N/N=C/c2cccc(O)c2)nnn1-c1nonc1N	n	n	n	n	n	n	x	x
C#CCOCCOCCOCCNc1nc(N2CCN(C(=O)CCCCCCCCCCNC(=O)[C@H](CCCCN)n3cc(CCO)nn3)CC2)nc(N2CCN(C(=O)CCCCCCCCCCNC(=O)[C@H](CCCCN)n3cc(CCO)nn3)CC2)n1	n	n	n	n	n	n	x	x
CN(CC(=O)Nc1n[nH]c(=S)s1)S(=O)(=O)c1cccc2cccnc12	n	n	n	n	n	n	x	x
Cc1c(-c2ccccc2)[n+](=O)c2c(n1[O-])CCCC2	n	n	n	n	n	n	x	x
O=C(Cc1cccc2ccccc12)Nc1ccc(-c2cc3ccccc3oc2=O)cc1	n	n	n	n	52.7	n	68.1	52.4
O=C1CCCCC1Nc1ccc2ccccc2c1 (stereo not drawn)	n	n	n	n	n	n	x	x
O=C(NCCCN1CCOCC1)c1ccc(-n2nc(C(F)(F)F)cc2-c2cccs2)cc1	55.4	n	n	n	45.0	n	n	65.6
CCOC(=O)/C(=C/c1c(C)n(C)c2ccc([N+](=O)[O-])cc12)C(C)=O	n	n	n	n	72	n	70	59
Cc1ccc(NC(=O)C(=Cc2ccc(C(=O)O)cc2)C(=O)Nc2ccc(C)cc2C)c(C)c1	95	-58	n	n	85	u	92	104	Mdm2-MdmX confirm=102
Cc1ccc(N=c2c([N+](=O)[O-])nn(-c3ccc4c(c3)OCCO4)n2O)cc1F	n	n	n	n	70.2	n	83.6	94.4
Cn1nnnc1Sc1ncnc2scc(-c3cccc(Br)c3)c12	94.0	-52.5	79.5	83.6	82.2	n	97.3	102.4	Mdm2-MdmX confirm=103.0
O=C(c1ccc(-c2ccc([N+](=O)[O-])cc2)o1)N1CCCC(C(F)(F)F)C1 (stereo not drawn)	n	n	n	n	n	n	x	x

Screens (PubChem BioAssay)
